Assay outcomes: PubChem, The Scripps Research Institute Molecular Screening Center
Only some compounds are listed: those with a hit (about 2.3% of all), similar ones and a draw of the others.
M1 antag = human M1 muscarinic receptor antagonists, primary screen, CHO-K1 cells, Fluo-8 calcium fluorescence, 1536-well | CHO-K1 hM1, ACh EC80 antagonist | inhibition, % at 3 µM | actives 1.3% (n = 360,000);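 active = percent inhibition above its own plate's cutoff, namely the mean of that plate's compound wells plus 3 SD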;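 note: peak over basal fluorescence ratio during 140 s after agonist addition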
Target sequence (P11229 whole entry, looked up): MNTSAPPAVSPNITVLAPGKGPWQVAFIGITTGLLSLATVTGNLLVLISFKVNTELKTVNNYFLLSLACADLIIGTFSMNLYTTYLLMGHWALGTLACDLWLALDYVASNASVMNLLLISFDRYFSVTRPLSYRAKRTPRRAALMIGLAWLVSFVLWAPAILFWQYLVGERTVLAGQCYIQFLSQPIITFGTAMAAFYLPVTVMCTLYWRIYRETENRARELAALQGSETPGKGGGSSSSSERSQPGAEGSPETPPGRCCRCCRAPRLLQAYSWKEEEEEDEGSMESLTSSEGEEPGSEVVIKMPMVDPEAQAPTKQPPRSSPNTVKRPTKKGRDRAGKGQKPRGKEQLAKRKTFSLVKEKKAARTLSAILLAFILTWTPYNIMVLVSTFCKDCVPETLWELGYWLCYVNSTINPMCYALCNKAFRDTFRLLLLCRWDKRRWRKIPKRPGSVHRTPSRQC
M1 ag = human M1 muscarinic receptor agonists, primary screen, Fluo-8 calcium fluorescence, CHO-K1 cells, HTS. actives 0.33% (n = 360,000). activation, % at 3 µM. CHO-K1 hM1, agonist mode; 0% DMSO, 100% acetylcholine EC100. AID 588814, 2011. Muscarinic acetylcholine receptor M1 (Homo sapiens), P11229;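 active = activation above the run's mean compound activation plus 3 SD, cut at about 16% in these data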;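 note: peak over basal fluorescence ratio within a 140 s kinetic read after compound addition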
M1 PAM = human M1 muscarinic receptor positive allosteric modulators, primary screen, CHO-K1 cells, Fluo-8 calcium fluorescence, 1536-well; AID 588819, 2011; actives 0.088% (n = 360,000); activation, % at 3 µM; CHO-K1 hM1, ACh EC20; 0% = ACh EC20, 100% = maximal ACh; in the data active = activation above about 19%, passing the limit was not always enough
M1 ag parental = counter-screen for M1 agonists: effect in parental CHO-K1 cells. actives 0.48% (n = 360,000). Fluo-8 calcium fluorescence; scaled to maximal ATP response, vehicle zero. activation, % at 3 µM; in the data active = activation above about 15%;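 note: untransfected CHO-K1 host cells lacking M1 receptor as counterscreen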
CHO-K1 Ca antag = M1 antagonist counterscreen hit in parental CHO-K1 cells; ATP-induced calcium, Fluo-8 fluorescence; inhibition, % at 3 µM; actives 0.6% (n = 360,000);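 active = inhibition above a per-plate cutoff, the plate's mean sample inhibition plus 3 SD, cut at about 24% in these data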
M1 PAM parental = nonselective calcium activators in parental CHO-K1 cells, primary screen, counter-screen for M1 PAM project, cell-based, Fluo-8 calcium fluorescence, full deck, 1536-well; ATP EC20; 0% at ATP EC20, 100% at ATP max; activation, % at 3 µM; actives 0.02% (n = 360,000);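 active = activation above the run cutoff, the mean activation of all test compounds plus 3 SD, cut at about 40% in these data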;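 note: peak over basal fluorescence ratio in a 140 s read after ATP addition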
A number is an active result.

Screening O=C(Cn1c(=O)cnc2ccccc21)Nc1cccc(S(=O)(=O)N2CCOCC2)c1 returned M1 antag inactive, M1 ag inactive, M1 PAM inactive, M1 ag parental inactive, CHO-K1 Ca antag inactive and M1 PAM parental inactive.
CCOc1ccc(C(C)=O)cc1CSC(=N)N was read as M1 antag inactive, M1 ag inactive, M1 PAM inactive, M1 ag parental inactive, CHO-K1 Ca antag inactive and M1 PAM parental inactive.
Screening CC(CCc1ccc(O)cc1)NC(c1ccccc1)c1ccc(Cl)cc1 (centres undefined) returned M1 antag inactive, M1 ag inactive, M1 PAM inactive, M1 ag parental inactive, CHO-K1 Ca antag inactive and M1 PAM parental inactive.
`COc1ccc(NC2=CC(c3cccc(OC)c3)N(c3ccc(OC)cc3)C2=O)cc1` (centres undefined) gave M1 antag 47, M1 ag inactive, M1 PAM inactive, M1 ag parental inactive, CHO-K1 Ca antag 37 and M1 PAM parental inactive.
COc1ccc(C(=O)N2CCc3cc(OC)c(OC)cc3C2c2ccc(OC)c(OC)c2)cc1 (centres undefined) was read as M1 antag inactive, M1 ag inactive, M1 PAM inactive, M1 ag parental inactive, CHO-K1 Ca antag 24 and M1 PAM parental inactive.
Cn1c(SCC(=O)N2c3ccccc3Sc3ccc(Cl)cc32)nnc1-c1ccco1 was read as M1 antag inactive, M1 ag inactive, M1 PAM inactive, M1 ag parental inactive, CHO-K1 Ca antag inactive and M1 PAM parental inactive.
For Cc1ccc(S(=O)(=O)n2c(=O)oc3ccccc32)cc1 the results were M1 antag inactive, M1 ag inactive, M1 PAM inactive, M1 ag parental inactive, CHO-K1 Ca antag inactive and M1 PAM parental inactive.
Screening CCCCCNCC(=O)Nc1cccc(C(=O)Nc2cccc(C(F)(F)F)c2)c1 returned M1 antag inactive, M1 ag inactive, M1 PAM inactive, M1 ag parental 24.4, CHO-K1 Ca antag inactive and M1 PAM parental inactive.
For OCC1(Cc2ccccc2)CCN(CCCC2CCCC2)CC1 the results were M1 antag 34.5, M1 ag inactive, M1 PAM inactive, M1 ag parental inactive, CHO-K1 Ca antag inactive and M1 PAM parental inactive.
`Cc1ccc(O)c(NC(=S)NC(=O)Cc2ccc(Cl)cc2)c1` gave M1 antag 97, M1 ag 79, M1 PAM inactive, M1 ag parental 58, CHO-K1 Ca antag 90 and M1 PAM parental inactive.
For COc1cc2c(cc1OC)C(c1ccc(Br)cc1)NC(=O)C2 (centres undefined) the results were M1 antag inactive, M1 ag inactive, M1 PAM inactive, M1 ag parental inactive, CHO-K1 Ca antag inactive and M1 PAM parental inactive.
Screening C[C@H](NC(=O)c1nc[nH]c1C(=O)NCCCCCNC(=O)OC(C)(C)C)C(=O)OCc1ccccc1 returned M1 antag 45, M1 ag inactive, M1 PAM inactive, M1 ag parental inactive, CHO-K1 Ca antag inactive and M1 PAM parental inactive.
`COC(=O)CCN(C(=O)c1ccc(N2CCCC2)c([N+](=O)[O-])c1)c1ccccn1` gave M1 antag inactive, M1 ag inactive, M1 PAM inactive, M1 ag parental inactive, CHO-K1 Ca antag inactive and M1 PAM parental inactive.
`CCCCCCCCCCCCCCCC[n+]1cccc(C(=O)N(CC)CC)c1` gave M1 antag 57.1, M1 ag inactive, M1 PAM inactive, M1 ag parental inactive, CHO-K1 Ca antag inactive and M1 PAM parental inactive.
Screening CCCCCCCc1c(O)nc(SCCN(C)C)[nH]c1=O returned M1 antag inactive, M1 ag inactive, M1 PAM inactive, M1 ag parental inactive, CHO-K1 Ca antag inactive and M1 PAM parental inactive.
For CC(=O)Nc1ccc(S(=O)(=O)N2CCN=C2SCc2ccc([N+](=O)[O-])cc2)cc1 the results were M1 antag inactive, M1 ag inactive, M1 PAM inactive, M1 ag parental 16.6, CHO-K1 Ca antag inactive and M1 PAM parental inactive.
`COc1cc(/C=C/C(=O)CC(=O)/C=C/c2ccc(O)c(OC)c2)ccc1O` gave M1 antag inactive, M1 ag 18.9, M1 PAM inactive, M1 ag parental 19.1, CHO-K1 Ca antag 29.5 and M1 PAM parental inactive.
Screening CCCCNc1c(-c2ccc(OC)c(SC3CCCCC3)c2)nc2cc(C)ccn12 returned M1 antag inactive, M1 ag inactive, M1 PAM inactive, M1 ag parental inactive, CHO-K1 Ca antag inactive and M1 PAM parental inactive.
For Cc1ccc(Cn2nc(C)c(NC(=O)CCCn3nc([N+](=O)[O-])c(Cl)c3C)c2C)cc1 the results were M1 antag inactive, M1 ag inactive, M1 PAM 21, M1 ag parental inactive, CHO-K1 Ca antag inactive and M1 PAM parental inactive.
For O=C(CSc1nnc(-c2cccnc2)n1-c1ccccc1)NCc1ccc2c(c1)OCO2 the results were M1 antag inactive, M1 ag inactive, M1 PAM inactive, M1 ag parental inactive, CHO-K1 Ca antag 24 and M1 PAM parental inactive.
Screening CC(C)(C)N(CC#CCC1(O)c2ccccc2-c2ccccc21)CCO returned M1 antag inactive, M1 ag inactive, M1 PAM inactive, M1 ag parental inactive, CHO-K1 Ca antag inactive and M1 PAM parental inactive.
`CC(C)(C)OC(=O)NCCCCCNC(=O)c1nc[nH]c1C(=O)NCC(=O)OCc1ccccc1` gave M1 antag 39, M1 ag inactive, M1 PAM inactive, M1 ag parental inactive, CHO-K1 Ca antag inactive and M1 PAM parental inactive.
For Nc1ccc(-c2c3ccc(=O)cc-3oc3cc(O)ccc23)c(C(=O)O)c1 the results were M1 antag inactive, M1 ag 117, M1 PAM inactive, M1 ag parental 108, CHO-K1 Ca antag 29 and M1 PAM parental inactive.
`COC(=O)c1ccc(CN2CCCC(C(=O)c3ccccc3OC)C2)cc1` (centres undefined) gave M1 antag inactive, M1 ag 27, M1 PAM inactive, M1 ag parental inactive, CHO-K1 Ca antag inactive and M1 PAM parental inactive.
`CCCCNc1c(-c2ccc(OC)c(Sc3ccc(OC)cc3)c2)nc2cnccn12` gave M1 antag inactive, M1 ag inactive, M1 PAM inactive, M1 ag parental inactive, CHO-K1 Ca antag inactive and M1 PAM parental inactive.
Screening CCN(CC)c1ccc2cc(C=O)c(=O)oc2c1 returned M1 antag inactive, M1 ag 53, M1 PAM inactive, M1 ag parental 26, CHO-K1 Ca antag inactive and M1 PAM parental inactive.
`O=Nc1c(O)n(Cc2ccccc2)c2ccccc12` gave M1 antag inactive, M1 ag 16.2, M1 PAM inactive, M1 ag parental inactive, CHO-K1 Ca antag inactive and M1 PAM parental inactive.
